Rows were chosen to be rich in hits. Some 8.9% of all compounds tested hit in one or more screens of this group.
SW480 rereplic: A quantitative high throughput screen for small molecules that induce DNA re-replication in SW480 colon adenocarcinoma cells | SW480 DNA re-replication, Hoechst DNA content imaging, 48 h | Potency, µM (top dose mostly 46.1 µM), inactives show at the top dose re-replication activation, hits mostly activators | 340,000 tested, 1.8% active; also: potency is read from the fitted curve at half-maximal effect; % of control where 0% means no effect; nearly all actives have a fitted effect of over 55% in size
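DNA re-replication was detected as more nuclei of elevated Hoechst intensity after 48 hr exposure to compound (23 nL pinned per well of 250 cells).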
MCF10A rerep: A quantitative high throughput screen for small molecules that induce DNA re-replication in MCF 10a normal breast cells | 350,000 tested, 2.9% active | AID 624296, 2012 | MCF 10A DNA re-replication, Hoechst nuclear intensity, 48 h | Potency, µM (series often up to 46.1 µM), for inactives: top-dose activity, positive = re-replication, usual class: activators; also: potency is read from the fitted curve at half-maximal effect; % of control where 0% means no effect; nearly all actives have a fitted effect of over 50% in size
D3 ag: qHTS of D3 Dopamine Receptor Agonist: qHTS | 410,000 tested, 0.58% active | AID 652048, 2013 | D(3) dopamine receptor (Homo sapiens), P35462 | D3R DiscoveRx beta-arrestin cells, luminescence, 90 min | max activation, %; in the data active = max activation above about 30%; also: 0% is about no effect
Target sequence (P35462 whole entry, looked up): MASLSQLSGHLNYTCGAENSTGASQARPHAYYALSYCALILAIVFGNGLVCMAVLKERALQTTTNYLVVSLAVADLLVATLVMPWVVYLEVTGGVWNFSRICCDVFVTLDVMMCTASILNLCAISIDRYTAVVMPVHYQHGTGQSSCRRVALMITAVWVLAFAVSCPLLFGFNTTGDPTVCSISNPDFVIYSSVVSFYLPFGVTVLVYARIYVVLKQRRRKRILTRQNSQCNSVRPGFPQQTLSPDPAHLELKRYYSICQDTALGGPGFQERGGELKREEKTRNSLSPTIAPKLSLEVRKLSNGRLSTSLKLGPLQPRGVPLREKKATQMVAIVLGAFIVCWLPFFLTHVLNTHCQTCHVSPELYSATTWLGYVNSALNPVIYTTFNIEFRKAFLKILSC
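Agonist mode: compounds and dopamine controls were applied to plated cells for 90 min at 37 degrees C after an overnight attachment at 1500 cells/well. Luminescent read-out followed 30 - 60 minutes at room temperature with DiscoveRx detection reagent.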
KB-3-1 cytotox: qHTS assay for MDR1-selective chemotherapeutics: Primary screen using the parental adenocarcinoma cell KB-3-1; KB-3-1 viability, CellTiter-Glo ATP luminescence, 72 h; Potency, µM (titrated, usually from 46.1 µM), usual class: cytotoxic; 400,000 tested, 1.4% active; also: potency is read from the fitted curve at half-maximal effect; % is scaled to controls: 0 for no effect and ±100 for the full control effect; nearly all actives have a fitted effect of over 60% in size
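Cytotoxicity in the drug-sensitive parental line KB-3-1 was scored as loss of CellTiter-Glo luminescence following 72 h incubation with compound. Values come from curve fitting of normalized concentration-response data.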
D3 antag: qHTS of D3 Dopamine Receptor Antagonist: qHTS | 360,000 tested, 2.5% active | max response, negative = inhibition, % | AID 652054, 2013 | D(3) dopamine receptor (Homo sapiens), P35462 | D3R cells, DiscoveRx beta-arrestin luminescence, antagonist mode; stronger effect = lower value; in the data active = max response below about -50%; inconclusive = no clear call, values can overlap the other calls; also: % is scaled to controls: 0 for no effect and ±100 for the full control effect
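Cells plated overnight at 1500 cells/well, then exposed to library compounds with dopamine controls for 90 minutes at 37 degrees C. DiscoveRx reagent added for 30–60 minutes at room temperature; luminescence read, quantitative HTS format.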
KB-V1 MDR tox: qHTS assay for MDR1-selective chemotherapeutics: Primary screen using the drug-selected MDR subline cells KB-V1. KB-V1 MDR cells viability, CellTiter-Glo, 72 h. Potency, µM (titrated, usually from 46.1 µM), actives largely listed as cytotoxic. 400,000 tested, 3.4% active; also: potency is read from the fitted curve at half-maximal effect; % is scaled to controls: 0 for no effect and ±100 for the full control effect; nearly all actives have a fitted effect of over 60% in size
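qHTS viability screen in drug-selected KB-V1 MDR cells: 72 h compound treatment at 37 degrees C, ATP luminescence end point.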
The depositor's hits bear a star; i = inactive; ? = inconclusive; · = no result shown; ! = a repeat was not active. Unless noted, calls follow the shape of the dose curve; as a rule, active = well fitted curve in the direction sought with a large enough effect; inconclusive = small, poorly fitted or top-dose-only effect, or another doubt; inactive = no such curve, though single readings can be large; an effect the other way counts as inactive or inconclusive.

SMILES | SW480 rereplic | MCF10A rerep | D3 ag | KB-3-1 cytotox | D3 antag | KB-V1 MDR tox
COc1ccc(CN=Cc2[nH]c3ccc(Br)c(Cl)c3c2O)cc1 | ? | ? | 4 | i | -74* | i
CN1CCN(C(=O)CCCN2C(=O)/C(=C/c3ccccc3)SC2=S)CC1 | ? | ? | -5 | ? | -25 | ?
COc1ccc(NC(=O)c2ccc(CN3CCc4ccccc4C3)cc2)c(OC)c1 | -8% | -1% | -29 | i | -101* | i
CCN(CC)c1ccc2cc(-c3nc4ccccc4n3C)c(=O)oc2c1 | 0.58µM* | ? | 4 | 0.23µM* | 10 | 0.41µM*
N#Cc1cc2ccccc2nc1SCc1cccnc1 | -1% | 26% | 14 | i | -83* | ?
COc1ccccc1OCC(O)CO (stereo not drawn) | -72% | 12% | 83*! | i | 5 | i
Cc1cc(C(=O)N/N=C/c2cc(Br)cc([N+](=O)[O-])c2O)c2ccccc2n1 | · | 29% | -14 | i | -94* | ?
CCC(=O)N(C1=C(NC)C(=O)c2ccccc2C1=O)C(C)C | ? | 5.8µM* | 1 | 2.6µM* | 11 | ?
CC(NC(=O)CCCn1c(=O)c2cccn2c2cccnc21)c1ccccc1 (stereo not drawn) | · | · | -9 | · | · | ·
Cc1ccc(-c2cc(-c3ccccc3)c(C#N)c(N)n2)o1 | 18µM* | 18µM* | 1 | i | -12 | i
O=C(NCc1ccccc1)Nc1cccn(Cc2ccccc2)c1=O | -1% | 7% | 1 | i | 2 | ?
O=C(NC1CCCCC1)N1CCNCC1 | -4% | ? | 2 | i | -5 | i
O=C(Nc1cccc(Cl)c1)N1CCSc2ccccc21 | · | · | -18 | i | · | i
CCN1C(=O)c2ccccc2S(=O)c2ccc(C(=O)N3CCN(c4cccc(Cl)c4)CC3)cc21 (stereo not drawn) | · | · | -2 | ? | · | i
Cc1nnc2c3ccccc3nc(N3CCN(c4ccccc4)CC3)n12 | · | · | -2 | i | · | i
COc1cc(/C=C2/SC(=S)N(CCC(=O)Nc3ccccc3)C2=O)cc(OC)c1OC | 1% | 21µM* | 6 | i | -10 | i
CN(C)CCNc1ncnc2oc(-c3ccccc3)c(-c3ccccc3)c12 | ? | ? | -15 | i | -61* | i
COc1ccccc1CCNC(=O)CCc1c(C)c2cc3c(C)coc3cc2oc1=O | · | · | -5 | i | · | i
COc1ccc(NC(=O)CSC2=Nc3ccccc3N=C(c3ccc(F)cc3)C2)cc1OC | · | · | 2 | i | · | i
CC(C)CNC(=S)NC1CC2CCC(C1)N2Cc1ccccc1 (stereo not drawn) | ? | 27% | -28 | i | -75* | i
O=S(=O)(O)c1ccc(N2N=C(c3ccccc3)CC2c2ccccc2)cc1 (stereo not drawn) | 15µM* | 15% | 1 | i | 20 | i
CC1(C)CC(=O)C2=C(C1)OC1=C(C(=O)CC(C)(C)C1)C2c1ccc(O)cc1O | 3.2µM* | ? | -20 | i | 15 | i
O=C(O)c1cccc(Nc2ncnc3scc(-c4ccccc4)c23)c1 | · | · | 5 | i | · | i
CCN(CC)S(=O)(=O)c1cc(-c2onc(C)c2C)ccc1OC | · | · | 17 | · | · | ·
CCOC(=O)[C@@H]1[C@H]2COc3ccccc3[C@H]2N2C(=O)N(c3ccc(Br)cc3)C(=O)[C@]12C | -9% | 0% | -6 | i | -5 | i
SMILES | SW480 rereplic | MCF10A rerep | D3 ag | KB-3-1 cytotox | D3 antag | KB-V1 MDR tox
CC(=O)N1CCc2cc(S(=O)(=O)NC(CC(C)C)C(=O)NCCc3cccc(C)c3)ccc21 (stereo not drawn) | · | · | 6 | i | · | i
CNc1ccc(/C=C(\C#N)c2ccccn2)cc1[N+](=O)[O-] | 0% | 2% | 0 | i | 13 | i
CC(O)(c1ccc(F)c(F)c1)c1nc(/C=C/c2ccccc2)cs1 (stereo not drawn) | · | · | -10 | i | 0 | i
Cc1c(Cl)cccc1NC(=O)c1ccc2c(c1)nnn2C1CCCC1 | · | · | -19 | ? | · | ?
CCOC(=O)c1c(-c2ccccc2)csc1NC(=O)c1cc(-c2cccc(OC)c2)on1 | · | · | 10 | i | · | i
Cc1ccc(CN(C)C(=O)COc2ccc(S(=O)(=O)N3CCCC3)cc2[N+](=O)[O-])c(C)c1 | -8% | 16% | 0 | i | 3 | i
Nc1nc(CN2CCN(c3cccc(Cl)c3)CC2)nc(N2CCCc3ccccc32)n1 | 0% | ? | 16 | ? | -77* | i
CN(CC(=O)Nc1cccc(C(F)(F)F)c1)Cc1ccccc1 | -1% | 14% | -39 | i | -54* | ?
c1csc(-c2nn3c(Cn4nnc5ccccc54)nnc3s2)c1 | -6% | -2% | -9 | ? | ? | 15µM*
O=S(=O)(CCSc1nc2ccccc2s1)c1nc2ccccc2s1 | ? | ? | -7 | ? | -3 | ?
Cc1ccccc1Nc1nnc(SCc2cc(=O)n3ccsc3n2)s1 | -3% | 0% | 46* | i | 4 | i
Cc1ccc(-n2nnc3c(=O)n(Cc4cc(C)ccc4C)cnc32)cc1 | -12% | -1% | -7 | i | -68* | i
Cc1ccc(OCCn2c(NC(=O)c3ccco3)nc3ccccc32)cc1 | 13% | ? | -7 | ? | -20 | ?
Cc1cccc(N(C)C(=S)Oc2ccc3ccccc3c2)c1 | 19% | 11% | -10 | i | -65* | i
O=C(NC1CCCCC1)C(CCc1ccccc1)N1CCc2ccccc2C1 (stereo not drawn) | · | · | -14 | ? | -59* | ?
Cc1sc2ncnc(N3CCN(Cc4ccccc4)CC3)c2c1-c1ccccc1 | 10% | 16µM* | -6 | ? | 11 | 10µM*
C=CCc1ccccc1OCCn1ccnc1 | 4% | -1% | 6 | i | -52* | i
COC(=O)CCC(NS(=O)(=O)OCC(Cl)(Cl)Cl)c1ccccc1 (stereo not drawn) | -1% | 0% | -2 | i | 0 | i

Screening results from PubChem.
